High-throughput results from PubChem.
HttQ103 aggreg: inhibitors of mutant huntingtin aggregate formation in PC12 cells; PC12 HttQ103-GFP aggregates, Acumen cytometry, 40 h; Potency, µM (doses to about 46.1 µM), inactives show at the highest dose activity change, negative = inhibition, actives largely listed as inhibitors; AID 1688; 1.1% of 220,000 active; active = well fitted curve in the direction sought with a large enough effect; inconclusive = small, poorly fitted or top-dose-only effect, or another doubt; inactive = no such curve, though single readings can be large; an effect the other way counts as inactive or inconclusive; also: potency is read from the fitted curve at half-maximal effect; % is scaled to controls: 0 for no effect and ±100 for the full control effect; nearly all actives have a fitted effect of over 60% in size
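Read-out: GFP aggregate count by laser scanning cytometer (488 nm excitation, 500-530 nm emission, 1–25 µm objects >6 SD above background). Cells: PC12, inducible HTTex1-Q103-GFP, 100 nM tebufenozide; compounds titrated.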
RGS12 GoLoco inh: inhibitors of human Gai1-RGS12 GoLoco interaction (red fluorophore) | P63096 | Gai1:RGS12 GoLoco peptide FP, rhodamine, 10 min | Potency, µM (titrated, usually from 61.6 µM), without a hit: top-dose activity, negative = inhibition, hits mostly inhibitors | 0.44% of 230,000 active | AID 880; active = well fitted inhibition curve with a large enough effect, not every such curve was filed as active; inactive = no such curve, though single readings can be large or run the other way; also: potency is read from the fitted curve at half-maximal effect; % is scaled to controls: 0 for no effect and ±100 for the full control effect; nearly all actives have a fitted effect of over 30% in size
Target sequence (P63096 whole entry, looked up): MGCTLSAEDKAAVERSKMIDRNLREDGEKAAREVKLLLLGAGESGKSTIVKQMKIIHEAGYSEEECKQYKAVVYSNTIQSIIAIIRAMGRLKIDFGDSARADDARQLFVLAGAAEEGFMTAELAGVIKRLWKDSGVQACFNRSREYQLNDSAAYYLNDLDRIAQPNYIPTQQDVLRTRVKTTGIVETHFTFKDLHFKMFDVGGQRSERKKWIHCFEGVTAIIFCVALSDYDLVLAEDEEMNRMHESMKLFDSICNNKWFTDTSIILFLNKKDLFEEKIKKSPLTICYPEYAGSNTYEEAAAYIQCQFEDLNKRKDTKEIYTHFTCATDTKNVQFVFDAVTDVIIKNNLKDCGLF
PNC assembly inh: inhibitors of perinucleolar compartment assembly; PC3M PTB-GFP, PNC prevalence imaging, 16 h; hits give low values; activity change (PNC), negative = inhibition, % at 10 µM; 3.1% of 140,000 active; AID 2417;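 active = readout at or below -70, meaning at least 70% loss of cells showing the perinucleolar compartment, a nuclear body marking cancer cells; inconclusive = readout between -30 and a set limit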;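 also: plate controls were DMSO wells for no effect and camptothecin positive control wells for full effect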
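Read-out is percentage of cells bearing a perinucleolar compartment, from automated 20x imaging of fixed, Hoechst-stained PC3M PTB-GFP cells. Cells were seeded 4 h, then exposed 16 h to compound (23 nl of library stock) in duplicate plates.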
HTT ATP protect: Huntington cell model cytoprotection by ATP luminescence. AID 1471. PC12 HTT-Q103 induced, cytoprotection, ATP luminescence, 40 h. 0.14% of 230,000 active. Potency, µM (doses to about 56.4 µM), inactives show cytoprotection (ATP increase), actives largely listed as activators; active = well fitted curve in the direction sought with a large enough effect; inconclusive = small, poorly fitted or top-dose-only effect, or another doubt; inactive = no such curve, though single readings can be large; an effect the other way counts as inactive or inconclusive; also: potency is read from the fitted curve at half-maximal effect; % of control where 0% means no effect; nearly all actives have a fitted effect of over 45% in size
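Compounds were screened for protection of PC12 cells against cell death after tebufenozide induction (100 nM final) of mutant Huntingtin exon 1 (Q103) fused to GFP.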
HPGD block: HPGD (human) dehydrogenase inhibition; Potency, µM, for the others: at the highest dose activity change, negative = inhibition, actives largely listed as inhibitors; purified HPGD, NADH fluorescence kinetic, PGE2 substrate; 4.3% of 150,000 active; AID 894; also: potency is read from the fitted curve at half-maximal effect; % is scaled to controls: 0 for no effect and ±100 for the full control effect
Target sequence (P15428 whole entry, looked up): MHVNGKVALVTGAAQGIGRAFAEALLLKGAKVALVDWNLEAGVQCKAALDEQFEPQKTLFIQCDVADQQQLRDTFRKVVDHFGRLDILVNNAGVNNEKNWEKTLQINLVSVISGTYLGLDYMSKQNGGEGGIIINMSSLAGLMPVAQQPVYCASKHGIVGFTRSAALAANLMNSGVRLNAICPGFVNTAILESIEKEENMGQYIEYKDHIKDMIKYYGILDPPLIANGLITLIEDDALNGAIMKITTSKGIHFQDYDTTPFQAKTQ
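NADH formation kinetics: reaction with 30 uM PGE2 and 1 mM NAD+ (final), 20 nM enzyme, Tris-HCl pH 8 with Tween 20, after 15 min compound preincubation at room temperature. Fluorescence change, last versus first of five reads.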
ALDH1A1 block: ALDH1A1 (human) enzyme inhibition; P00352; 7.3% of 220,000 active; Potency, µM (titrated, usually from 75.3 µM), for the others: at the top dose activity, negative = inhibition, hits mostly inhibitors; Purified ALDH1A1, NADH fluorescence, propionaldehyde substrate;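 also: potency is read from the fitted curve at half-maximal effect; plate controls were no enzyme wells and a reference inhibitor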
* = called active by the depositor; ? = inconclusive; / = no result shown; [ ] = dose if it differs, or a comment. In the library only some 11% were active in any assay of this set; here they are far more common. Unless noted, calls follow the shape of the dose curve; as a rule, active = well fitted inhibition curve with a large enough effect (not every such curve was filed as active); inconclusive = small, poorly fitted or top-dose-only effect, or another doubt; inactive = no such curve, though single readings can be large or run the other way.

SMILES | HttQ103 aggreg | RGS12 GoLoco inh | PNC assembly inh | HTT ATP protect | HPGD block | ALDH1A1 block
Cc1ccc(OCCn2cc(Br)c(=O)[nH]c2=O)cc1 | 15.8% | 8.7% | 1.4 | -0.8% | -0.6% | 20µM*
Cc1cc(C)c(NC(=O)CN2CCC(NC(=O)NC3CCCCC3)CC2)c(C)c1 | / | 4.8% | / | / | / | 5.1%
CCN(CC)c1ccc(NC(=O)c2ccco2)cc1 | -7.7% | -33.6% | 14.7 | -70.2% | -16.4% | -4.1%
CCn1cc(C(=O)Nc2ccc(F)c(F)c2)cn1 | 2.5% | 10.0% | -13.6 | -8.5%[10 µM] | -6.5% | -1.1%
Cc1nc(Nc2ccccc2)sc1C(=O)Nc1ccccc1 | -12.8%[9.22 µM] | 5.6% | / | -5.4%[10 µM] | / | -5.8%
COC1(C)CCC2OC2(C)CCC2C1CC2(C)C (centres undefined) | / | 39.5% | / | / | -13.5% | ?
O=C(NCc1cccc(Cl)c1)c1ccco1 | -7.0% | -4.7% | -10.5 | -4.9%[1.9 µM] | -19.4% | -2.1%
CCOC(=O)C(CC)Sc1nc2c(c(=O)[nH]c(=O)n2C)n1C/C=C(/C)Cl (centres undefined) | -5.5% | -14.1% | 22.9 | 0.4%[10 µM] | 3.98µM* | 3.55µM*
Cc1ccc(S(=O)(=O)Oc2ccc(/C=C(/NC(=O)c3ccccc3)C(=O)NCC(=O)O)cc2)cc1 | -9.2%[9.22 µM] | 1.3% | / | -0.4%[10 µM] | / | 5.01µM*
Cc1sc2nc3c(SC(C)C(=O)O)cc(C(=O)c4ccccc4O)cn3c(=O)c2c1C (centres undefined) | ? | 31.9% | -17.8 | -65.3%[10 µM] | -20.9% | 8.91µM*
Cc1cc(O)c(/C=N/Nc2ccccc2)c(=O)o1 | -7.2% | -5.9% | -15.2 | -9.2%[10 µM] | -29.6% | 7.94µM*
CN(C)c1ncc2nc(-c3ccc(F)cc3)c(=O)n(-c3ccccc3)c2n1 | / | 14.8% | / | -52.5% | / | ?
COc1ccc(/C(N)=N/OC(=O)Cc2ccc(OC)c(OC)c2)cc1 | ? | / | -15.4 | -3.1% | / | 7.94µM*
Cc1ccc(CN2CCN(/N=C/C=C/c3ccccc3[N+](=O)[O-])CC2)cc1 | ? | -18.2% | / | -4.7%[10 µM] | / | 6.31µM*
O=C(Nc1ccc(Cl)cn1)c1ccc(-c2cc(Cl)ccc2Cl)o1 | 1.7% | / | -1.6 | -23.1% | / | 17.8µM*
COC(=O)C1=NN(C(=O)c2ccccc2)C(C)(O)C1 (centres undefined) | 0.3% | 7.9% | ? | 0.2% | -14.0% | -9.9%
CC(=O)c1ccc(Nc2ccc(-c3ccccc3C)nn2)cc1 | 6.0%[9.22 µM] | 186.0% | / | -11.2%[10 µM] | / | 7.08µM*
COc1ccc2c(c1)CCN(C(=O)CCl)C2C1C(=O)CCCC1=O (centres undefined) | -4.5% | 4.5% | 10.9 | -6.5%[10 µM] | -5.1% | 22.4µM*
O=C(O)[C@@H]1[C@@H](C(=O)NCc2cccnc2)[C@@H]2C=C[C@@H]1O2 | / | -2.6%[14.2 µM] | / | -4.0%[10 µM] | -12.7% | 2.9%[13.5 µM]
CCn1c(CNC(=O)Cc2ccc(OC)cc2)nnc1SCC(=O)Nc1nccs1 | 7.2% | 6.0% | -19.9 | -8.4%[0.074 µM] | -4.1% | 13.7%
O=C(CNS(=O)(=O)c1ccccc1)Nc1ccc(C(F)(F)F)cc1 | 6.0% | 7.9% | ? | 8.2% | -8.9% | ?
O=c1c2c(nc3c(-c4cccc(Br)c4)c[nH]n13)CCCC2 | 3.55µM* | 1.5% | 25.7 | -37.3%[10 µM] | ? | 1.6%
O=C(NC(C(=O)c1ccccc1)N1CCOCC1)c1ccccc1 (centres undefined) | 4.6% | 6.2% | 0.9 | 14.0% | 3.7% | -0.7%
CC1CCCCN1CCNC(=O)C1CCN(S(=O)(=O)c2cccc3cccnc23)CC1 (centres undefined) | -18.4% | 9.1% | -11.4 | 6.7% | -9.2% | -2.2%
O=C(CSc1nnc(-c2ccccc2)o1)c1ccc2c(c1)OCCO2 | 2.0% | -3.7% | 3.2 | -1.8% | -7.1% | 3.16µM*
SMILES | HttQ103 aggreg | RGS12 GoLoco inh | PNC assembly inh | HTT ATP protect | HPGD block | ALDH1A1 block
CC1Cn2c(COc3ccccc3)nnc2S1 (centres undefined) | -12.3% | -0.5% | 29.2 | 8.4%[10 µM] | -10.2% | 7.8%
Cc1ccc(NC(=O)Cc2noc3ccccc23)cc1 | -9.4% | 0.0% | -99.2* | 22.2%[10 µM] | -3.6% | 3.8%
CC(C)Sc1nc2c(c(=O)[nH]c(=O)n2C)n1CC(O)COc1ccccc1 (centres undefined) | -10.7% | -0.3% | / | -13.5% | / | ?
O=C(C1COc2ccccc2O1)N1CCCC1 (centres undefined) | 0.2%[9.22 µM] | -1.1% | ? | 6.2% | 12.6µM* | ?
COc1ccc(N2CCCn3c2nc2c3c(=O)n(Cc3ccccc3F)c(=O)n2C)c(OC)c1 | -17.0% | -9.1% | -15.5 | -6.6% | ? | 11.2µM*
Cc1ccccc1OCC(=O)Nc1ccccc1-c1ccccc1 | 23.5% | 11.1% | 10.3 | -40.9% | -15.1% | 8.91µM*
O=C(CCN1C(=O)C2C3C=CC(C3)C2C1=O)N1CCN(c2cccc(Cl)c2)CC1 (centres undefined) | -6.9% | -1.6% | 13.5 | -21.9% | -12.7% | 7.94µM*
c1cncc(-c2cc(NCc3cccs3)ncn2)c1 | / | 2.7% | / | 10.9% | / | -11.4%
NC(=O)COc1ccccc1 | -13.6%[9.22 µM] | -3.9% | / | -8.6%[10 µM] | / | /
O=C(OCC(=O)c1ccccc1Br)c1ccncc1 | -3.2% | 9.3% | / | -7.0% | / | ?
COc1ccc(/C(CC2OC(=O)c3ccccc32)=N\NC(N)=O)cc1 (centres undefined) | 16.9% | 2.1% | / | -1.6% | / | -9.8%
CCOC(=O)C1=NN(C(=O)COc2ccccc2)C(O)(c2ccc(Br)cc2)C1 (centres undefined) | 6.0%[9.22 µM] | 5.9% | / | 1.3%[10 µM] | / | -2.4%
Cc1ccc2[nH]c(O)c(N=O)c2c1 | 7.2%[9.22 µM] | 15.2% | / | -8.3%[10 µM] | / | 31.6µM*
CCCCCCCC1=Cc2ccccc2C(CC(=O)c2ccccc2)N1C(=O)OC (centres undefined) | / | 4.2%[14.2 µM] | / | -18.6%[10 µM] | -10.6% | 0.9%[13.5 µM]
CC1(c2ccccc2)NC(=O)N(CC(=O)NC(=O)NC2CCCC2)C1=O (centres undefined) | 18.7% | 1.8% | 30.9 | 1.6%[10 µM] | -10.4% | 12.6µM*
CN(C)c1ccc(N/C=C/C(=O)c2ccco2)cc1 | -22.3% | -46.1% | ? | -13.8% | 35.5µM* | 28.2µM*
CC1=NCCN1S(=O)(=O)c1c(C(C)C)cc(C(C)C)cc1C(C)C | 9.6%[9.22 µM] | 17.1% | / | -12.8%[10 µM] | / | 2.24µM*
COc1ccc(-c2noc(-c3cc4ccccc4oc3=O)n2)cc1 | 5.5% | 3.3% | -29.7 | -22.6% | -14.3% | ?
O=C(C[n+]1cnn(CC(=O)c2ccc(Cl)cc2Cl)c1)c1ccc([N+](=O)[O-])cc1 | 4.1% | 10.5% | -14.8 | -3.1%[1.9 µM] | -0.1% | 20µM*
O=C(O)CCc1ccc(-c2ccccc2)o1 | ? | -11.0% | ? | -86.2%[10 µM] | -25.3% | 3.55µM*
CCN(CC(=O)O)C(=O)c1cccnc1 | / | -3.3%[14.2 µM] | / | -10.5%[10 µM] | -4.2% | 6.9%[13.5 µM]
